Reference: PubChem BioAssay (NCI)
This is part of a sample that, as a whole, favours compounds with a hit. Of some 79,000 tested, about 15% had one in any assay. No stated cut-off is given here; in the data, active means growth inhibition above about 70%; inactive means the rest.

What was measured:
[1] = NCI Yeast Anticancer Drug Screen. Data for the rad50 strain (AID 155);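 further: 0% = growth of vehicle-only cultures of the same strain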; conditions: S. cerevisiae rad50 strain growth inhibition; at 50.0 µM; stronger effect = higher value
Method in brief: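 Growth of the mutant yeast was measured after compound exposure and referenced to vehicle-treated cultures.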

[2] = NCI Yeast Anticancer Drug Screen. Data for the mec2-1 strain (AID 157); conditions: S. cerevisiae mec2-1 strain, at 50.0 µM, stronger effect = higher value
Method in brief: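 Test agents were screened against the mec2-1 yeast strain, with defined DNA repair or cell cycle alteration. Growth was scored as inhibition against vehicle-only controls.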

[3] = NCI Yeast Anticancer Drug Screen. Data for the sgs1 mgt1 strain (AID 161);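 further: 0% = growth of cultures given vehicle only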; conditions: S. cerevisiae sgs1 mgt1 strain, at 50.0 µM, stronger effect = higher value
Method in brief: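 Test agents were incubated with a DNA-repair-mutant yeast strain. Growth was then read and compared against vehicle-treated controls.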

[4] = NCI Yeast Anticancer Drug Screen. Data for the cln2 rad14 strain (AID 165);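 further: 0% = growth equal to vehicle treated cultures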; conditions: S. cerevisiae cln2 rad14 strain, at 50.0 µM, stronger effect = higher value
Method in brief: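 Growth of compound-exposed yeast (cln2 rad14 genotype) measured and expressed as inhibition relative to vehicle.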

[5] = NCI Yeast Anticancer Drug Screen. Data for the bub3 strain (AID 167); conditions: S. cerevisiae bub3 mutant strain, at 50.0 µM, stronger effect = higher value
Method in brief: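 Whole-cell yeast assay. The mutant strain was incubated with compounds, and growth inhibition was determined by comparison with vehicle-treated cells.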

[6] = NCI Yeast Anticancer Drug Screen. Data for the mlh1 rad18 strain (AID 175); conditions: S. cerevisiae mlh1 rad18 strain growth inhibition; at 50.0 µM; stronger effect = higher value
Method in brief: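 In this whole-cell yeast screen, a strain with altered DNA damage repair is challenged with compound, and its growth is measured against matched vehicle-treated controls.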

Measured: growth inhibition

CCc1ccc(N=Nc2c(F)c(F)c(NC(C)=O)c(F)c2F)cc1
inactive: [1] -3.95% | [2] 11.3% | [3] -10.5% | [4] 6.9% | [5] 7.9% | [6] -13.4%

O=C(Cc1ccccc1)NC(CSCc1ccccc1)C(=O)O (stereo not drawn)
inactive: [1] 9.85% | [2] 19.2% | [3] -15% | [4] -39.1% | [5] 10.8% | [6] 40.2%

O=S(=O)(O)c1cc(O)ccc1O.O=S(=O)(O)c1cc(O)ccc1O.[NH-]C1CCCCC1[NH-].[Pt+2]
inactive: [1] 17.6% | [2] -4.85% | [3] -5.2% | [4] 4.8% | [5] -0.85% | [6] -3.25%

CCOC(=O)c1c(-c2ccc(OC)cc2)c(C#N)c(=S)n(C2OC(COC(C)=O)C(OC(C)=O)C(OC(C)=O)C2OC(C)=O)c1-c1ccccc1 (stereo not drawn)
inactive: [1] -4.6% | [2] 0.05% | [3] -3.2% | [4] 21.6% | [5] 11.9% | [6] 13.4%

O=C(C[n+]1csc2ccccc21)c1ccc(-c2ccccc2)cc1
inactive: [1] 18.1% | [2] 9.8% | [3] -11.9% | [4] -3.05% | [5] 11.6% | [6] 4.85%

COc1cccc2c1CCC(=O)C2C (stereo not drawn)
inactive: [1] 35.1% | [2] -0.9% | [3] 14.3% | [4] -5.45% | [5] 13.6% | [6] 22.9%

COc1ccccc1NC(=O)C1=C(C)NC(C)=C(C(=O)Nc2ccccc2OC)C1c1ccc(N(C)C)cc1
inactive: [1] 50.2% | [2] 41.4% | [3] 61.4% | [4] 24.9% | [5] 46.2% | [6] 45%

NC(=O)c1nnn(Cc2ccccc2)c1C(N)=O
inactive: [1] -13.9% | [2] -11.4% | [3] 12.6% | [4] -33.6% | [5] 8% | [6] 3.85%

COC(=O)C1CC[N-]CC1.COC(=O)C1CC[N-]CC1.[Cl][Pt+2][Cl]
inactive: [1] -0.15% | [2] 6.9% | [3] -6.8% | [4] -24.4% | [5] -4.15% | [6] 21.2%

Clc1cc(Cl)c2ccc3c(Cl)cc(Cl)c4ccc1c2c43
inactive: [1] -18.6% | [2] -33.3% | [3] -10.8% | [4] 7.3% | [5] -30.8% | [6] -20.6%

CCO/C=C1\SC(=S)N(CCc2ccc(OC)c(OC)c2)C1=O
inactive: [1] -0.85% | [2] -6.85% | [3] -10.9% | [4] -2.2% | [5] -5.6% | [6] -10.5%

CN(C)c1ccc2oc3ccccc3c2c1
inactive: [1] -4.5% | [2] -4.5% | [3] -21.4% | [4] -23.9% | [5] 5.35% | [6] -26.4%

C/C(C=C(C#N)C#N)=C\c1ccccc1
inactive: [1] 25.3% | [2] 11.3% | [3] -5.7% | [4] 14.2% | [5] 36.9% | [6] 17.6%

CCC(CCC(C)C1CCC2C3CC=C4CC(OC(=O)Nc5ccccc5)CCC4(C)C3CCC12C)C(C)C (stereo not drawn)
inactive: [1] -23.4% | [2] -28.1% | [3] -15.9% | [4] -38.5% | [5] -1.5% | [6] -26.4%

S=C(NCc1ccco1)Nc1ccccc1Cl
inactive: [1] 5.5% | [2] -4.1% | [3] 16.2% | [4] 4.5% | [5] 4.4% | [6] 1.2%

COCc1ccccc1P(c1ccccc1COC)c1ccccc1COC
inactive: [1] 31% | [2] 18.9% | [3] 42% | [4] 16.2% | [5] 10.5% | [6] 36%

CC(NC(=O)OCc1ccccc1)NC(=O)OC(C)(C)C (stereo not drawn)
inactive: [1] -47% | [2] -63.5% | [3] -18.9% | [4] -13.2% | [5] -14.6% | [6] -26.8%

CS(=O)CCN=Cc1ccc(N=Nc2ccc(O)cc2)cc1 (stereo not drawn)
inactive: [1] 5.8% | [2] 1.65% | [3] -0.85% | [4] -33.4% | [5] 13.5% | [6] 2.65%

O=[N+]([O-])c1ccc(OC(=S)Oc2ccc([N+](=O)[O-])cc2)cc1
inactive: [1] 3.45% | [2] -16.7% | [3] 2.9% | [4] -4.4% | [5] -0.05% | [6] 1.8%

COc1ccc(/C(Cl)=C(\C=O)c2cc(OC)c(OC)c(OC)c2)cc1OC
inactive: [1] -0.9% | [2] 23.1% | [3] -5% | [4] 13.8% | [5] -3.45% | [6] 13.9%

O=c1oc2ccccc2c(N2CCCCC2)c1Cl
inactive: [1] 1.6% | [2] 40.6% | [3] 12.3% | [4] 22.1% | [5] 17.6% | [6] 15%

COc1ccc(C2=CN(S(=O)(=O)c3ccc(C)cc3)CCc3ccccc32)cc1
inactive: [1] -31.4% | [2] -10.9% | [3] -31.8% | [4] -59.8% | [5] -6.6% | [6] -23.7%

O=C1C(O)=C(Br)C(=O)C(O)=C1Br
inactive: [1] 6.2% | [2] -12.2% | [3] 10.1% | [4] -12.1% | [5] 15.4% | [6] 11.6%

O=C(O)C(O)C(O)C(O)C(O)C(=O)O.[NH-]C1CCCCC1[NH-].[Pt+2] (stereo not drawn)
inactive: [1] 8.15% | [2] -3.25% | [3] -1.55% | [4] 12.9% | [5] 8.25% | [6] 6.75%

CCCCCCCCCCCCCCCC(=O)N(CCCC)CCCC
inactive: [1] 3.55% | [2] 5.7% | [3] -4.05% | [4] 11.9% | [5] 3.4% | [6] 8.85%

FC(F)(F)c1ccc(Cl)c(N=C=S)c1
inactive: [1] -26.1% | [2] -9.15% | [3] 31.4% | [4] -108% | [5] -21.8% | [6] -4.7%

CCOC1(OCC)C(=O)N(c2ccc(Cl)c(Cl)c2)C(=O)N1c1ccc(Cl)c(Cl)c1
inactive: [1] 39.2% | [2] 1.4% | [3] -5.6% | [4] 7.5% | [5] -3.65% | [6] -0.45%

O=C(O)CCC(C(=O)O)N1C(=O)C2C3CCC(C3)C2C1=O (stereo not drawn)
inactive: [1] -26% | [2] -33.9% | [3] -36.2% | [4] -16% | [5] -24.9% | [6] -5.45%

CC1(C)C(CCO)CC1CCO (stereo not drawn)
inactive: [1] 2.25% | [2] -2.5% | [3] -1.45% | [4] -0.45% | [5] 0.4% | [6] -7.5%

CC1(C)OC2OC(C(O)COC(=O)c3ccccc3)C(Cl)C2O1 (stereo not drawn)
inactive: [1] 26.6% | [2] 8.35% | [3] -1.6% | [4] -5.5% | [5] 14.2% | [6] 39.3%

CCOC1OCCCC1C(OCC)C(C)C (stereo not drawn)
inactive: [1] 39% | [2] 14.7% | [3] 19.4% | [4] 9.35% | [5] -0.7% | [6] 12.4%

CCC(=O)OCCC(C)C
inactive: [1] 35.4% | [2] 12.2% | [3] 6.85% | [4] -22.1% | [5] 19.9% | [6] 17.4%

Cc1cc(=O)n2ccnc2[nH]1
inactive: [1] 24.2% | [2] 11.3% | [3] 6.2% | [4] 19.1% | [5] 9.65% | [6] 20.1%

CCOC(=O)Nc1c2ccccc2c(NC(=O)OCC)c2ccccc12
inactive: [1] 30.2% | [2] 8.9% | [3] 1% | [4] 12.8% | [5] 15% | [6] -6%

CCOc1cccc2c1N[S@@](=O)S2
inactive: [1] 4.85% | [2] -26.7% | [3] 11.5% | [4] 16.2% | [5] 7.8% | [6] 33.6%

CCCC(=O)NS(=O)(=O)c1ccc(C)cc1
inactive: [1] 2.85% | [2] 7.3% | [3] 3.45% | [4] -24.9% | [5] 0.25% | [6] 5.75%

CC(=O)c1ccc(C(=O)c2cccnc2)cc1
inactive: [1] -17% | [2] -9.2% | [3] -0.4% | [4] -49.3% | [5] -14.7% | [6] 7.4%

Cc1ccc(C(=O)CC2(O)C(=O)Nc3ccccc32)cc1 (stereo not drawn)
inactive: [1] 25.4% | [2] 17.4% | [3] 22.4% | [4] 16.9% | [5] 14.3% | [6] 20.9%
